The structures appear in SMILES notation. Results filed as inconclusive are left out. Activity calls are given as the source filed them. Calls follow the shape of the dose curve; as a rule, active = well fitted inhibition curve with a large enough effect; inconclusive = small, poorly fitted or top-dose-only effect; inactive = flat fitted curve, though single readings scatter.

For three compounds, Potency results are on record in PubChem BioAssay (NCATS).

Common to all, as to assay: qHTS profiling for inhibitors of Plasmodium falciparum proliferation (AID 504749); also: nearly all actives have a fitted effect of over 60% in size
What all share (settings): P. falciparum in erythrocytes, SYBR Green DNA, 72 h; series mostly up to 28.7 µM
(In qHTS, concentration-response curves come from the screen itself.)

The subject of one assay is 7G8. The procedure, abridged: (§1)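 Quantitative HTS: compounds pinned into medium, infected erythrocytes added (0.3% parasitemia, 2.5% hematocrit), 72 h culture at 37 C under 5% CO2. Saponin/Triton lysis with SYBR Green I, overnight RT, then fluorescence read.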
A further assay has as its system AS120. The procedure, abridged: as §1
A further assay deals with ATS189. In a few lines: as §1
The next assay has as its system CP185. The procedure, abridged:
as §1

For the next assay, the system named is CP192. In a few lines:
as §1

The subject of another assay is CP201. In a few lines:
as §1

A further assay concerns CP203. The procedure, abridged: as §1
Another assay relates to CP238. The procedure, abridged:
as §1

Another assay relates to CP247. In a few lines:
as §1

A further assay deals with CP265. The procedure, abridged: as §1
The subject of another assay is CP268. In a few lines:
as §1

The next assay relates to CP286. In a few lines: as §1
The subject of the next assay is CP291. In a few lines: as §1
The subject of another assay is CP305. In a few lines: as §1
The test system of the next assay is CP335. The procedure, abridged:
as §1

A further assay deals with DIV30. The procedure, abridged:
as §1

A further assay concerns GB4. The procedure, abridged: as §1
In another assay the test system is P94_40. In a few lines:
as §1

Another assay has as its system TAB109. The procedure, abridged:
as §1

The next assay concerns TAB113. The procedure, abridged: as §1
Potency is read from the fitted curve at half-maximal effect.

With `C[C@@H]1O[C@@H](O[C@H]2C[C@@H](O)[C@@]3(CO)[C@H]4[C@H](O)C[C@]5(C)[C@@H](C6=CC(=O)OC6)CC[C@]5(O)[C@H]4CC[C@@]3(O)C2)[C@@H](O)[C@H](O)[C@H]1O`, the Potency result in the assay on 7G8, in the assay with AS120, with ATS189, in the assay with CP185, in the assay on CP192 and in the assay on CP201 was “inactive” throughout. Besides, the Potency entry in the assay with CP203, in the assay with CP238, in the assay with CP247, in the assay with CP265, in the assay with CP268 and in the assay with CP286 was “inactive” each time. Also, the Potency entry with CP291, in the assay with CP305, in the assay on CP335, with DIV30, in the assay on GB4 and in the assay with P94_40 was “inactive” each time. In addition, the Potency result in the assay with TAB109 and in the assay on TAB113 was “inactive” throughout.

For the compound `C[C@@H](Cc1ccc(O)cc1)NC[C@@H](O)c1cc(O)cc(O)c1`, the Potency entry in the assay on 7G8, with AS120, in the assay on ATS189, with CP185, in the assay on CP192 and in the assay with CP201 was “inactive” each time. In addition, the Potency entry in the assay on CP203, in the assay with CP238, with CP247, in the assay with CP265, with CP268 and in the assay on CP286 was “inactive” each time. The Potency result with CP291, in the assay on CP305, with CP335, in the assay on DIV30, in the assay on GB4 and in the assay on P94_40 was “inactive” throughout. Moreover, the Potency entry with TAB109 and in the assay with TAB113 was “inactive” throughout.

With `C=C[C@@H]1CN2CC[C@H]1C[C@H]2[C@H](O)c1ccnc2ccccc12`, the Potency in the assay on 7G8 was 158 nM (active); with AS120 it was 891 nM (active); in the assay with ATS189, 794 nM (active); in the assay on CP185 it was 1.26 µM (active); with CP192, 953 nM (active); in the assay on CP201, 1.51 µM (active). In addition, the Potency is 675 nM (active) in the assay on CP203; 1.41 µM (active) with CP238; 2.24 µM (active) with CP247; 891 nM (active) in the assay on CP265; 1.2 µM (active) in the assay on CP268; 794 nM (active) with CP286. The Potency in the assay with CP291 was 675 nM (active); with CP305 it was 757 nM (active); in the assay with CP335, 757 nM (active); with DIV30, 757 nM (active); with GB4, 169 nM (active); in the assay with P94_40, 398 nM (active). For the same compound, the Potency with TAB109 was 178 nM (active); in the assay on TAB113, 501 nM (active).
